Assay results reported in PubChem BioAssay AID1159580 (chemical genetic matrix, 2015).
Values joined by “and” are separate entries in the source; they are usually repeats but may differ in a detail not shown here. Equal values may be shown once. Screen size: about 5,500 compounds; about 2,000 (36%) were called active. About 18% were inconclusive and are not listed. Rule as the data show it: active = normalized growth mostly below about 0.91 (no sharp cut-off); inconclusive = no clear call, values can overlap the other calls; inactive = mostly above about 0.92. This is one part of the list.

Experiment: chemical genetic growth profiling, strain panel (AID 1159580);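 also: tested at 20 µM; growth read once vehicle control cultures reached saturation at 30 °C; 1 = growth at the plate median or of vehicle wells; lower values mean less growth of the strain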
Conditions: S. cerevisiae deletion strains, growth OD

Measured: normalized growth

OCCN1CCN(CCCN2c3ccccc3Sc3ccc(C(F)(F)F)cc32)CC1
active: locus YAL021C, strain ccr4, stronger effect = lower value 0.828 | locus YAL026C, strain drs2, stronger effect = lower value 0.0826 | locus YBR021W, strain FUR4, stronger effect = lower value 0.589 | locus YBR023C, strain chs3, stronger effect = lower value 0.899 | locus YDR069C, strain doa4, stronger effect = lower value 0.863 | locus YDR137W, strain rgp1, stronger effect = lower value 1.27 [resistant] | locus YDR195W, strain ref2 1.27 [resistant] | locus YDR388W, stronger effect = lower value 0.878 | locus YFR010W, strain ubp6, stronger effect = lower value 0.839 | locus YGR229C, strain SMI1, stronger effect = lower value 0.602 and 0.781 | locus YGR252W, strain gcn5, stronger effect = lower value 0.664 | locus YJL095W, strain BCK1, stronger effect = lower value 0.794
inactive: locus YAL013W, strain DEP1, stronger effect = lower value 0.947 and 0.96 | locus YAL030W, strain snc1, stronger effect = lower value 0.984 | locus YAL040C, strain CLN3, stronger effect = lower value 1.01 | locus YBL061C, strain skt5, stronger effect = lower value 0.951 | locus YBR009C, strain hhf1, stronger effect = lower value 0.935 | locus YBR171W, strain sec66, stronger effect = lower value 0.992 | locus YBR229C, strain ROT2, stronger effect = lower value 0.987 | locus YBR231C, strain swc5, stronger effect = lower value 0.964 | locus YBR279W, strain paf1, stronger effect = lower value 0.953 | locus YCL011C, strain gbp2, stronger effect = lower value 0.919 | locus YCL016C, strain dcc1, stronger effect = lower value 0.937 | locus YCL029C, strain bik1, stronger effect = lower value 0.978 | locus YCL061C, strain MRC1 (second series), stronger effect = lower value 0.957 | locus YCL069W, strain vba3, stronger effect = lower value 0.995 | locus YCR088W, strain abp1, stronger effect = lower value 0.987 | locus YDL005C, strain med2, stronger effect = lower value 1 | locus YDL035C, strain GPR1, stronger effect = lower value 0.928 | locus YDL040C, strain nat1, stronger effect = lower value 0.98 | locus YDL074C, strain BRE1, stronger effect = lower value 0.808 | locus YDL101C, strain DUN1, stronger effect = lower value 0.979 | locus YDL134C, strain PPH21, stronger effect = lower value 0.977 | locus YDL185W, strain tfp1, stronger effect = lower value 0.981 | locus YDL192W, strain arf1, stronger effect = lower value 0.963 | locus YDR001C, strain nth1, stronger effect = lower value 0.989 | locus YDR101C, strain arx1, stronger effect = lower value 0.933 | locus YDR150W, strain NUM1, stronger effect = lower value 0.997 | locus YDR159W, strain sac3, stronger effect = lower value 0.992 | locus YDR162C, strain NBP2, stronger effect = lower value 0.947 | locus YDR297W, strain sur2, stronger effect = lower value 0.981 | locus YDR318W, strain mcm21, stronger effect = lower value 0.947 | locus YDR334W, strain swr1, stronger effect = lower value 0.987 | locus YDR335W, strain msn5, stronger effect = lower value 0.972 | locus YDR363W, strain ESC2, stronger effect = lower value 0.978 | locus YDR392W, strain spt3, stronger effect = lower value 1.06 | locus YDR502C, strain sam2, stronger effect = lower value 0.939 | locus YEL003W, strain gim4, stronger effect = lower value 0.982 | locus YEL037C, strain rad23, stronger effect = lower value 0.994 | locus YEL061C, strain CIN8 (second series), stronger effect = lower value 0.973 | locus YEL061C, strain CIN8, stronger effect = lower value 0.996 | locus YER002W, strain NOP16, stronger effect = lower value 1 | locus YER015W, strain faa2, stronger effect = lower value 0.931 | locus YER016W, strain bim1, stronger effect = lower value 0.979 | locus YER110C, stronger effect = lower value 0.996 | locus YER111C, strain swi4, stronger effect = lower value 0.986 | locus YER155C, strain BEM2 (second series), stronger effect = lower value 1 | locus YER155C, strain BEM2, stronger effect = lower value 0.989 | locus YER167W, strain BCK2, stronger effect = lower value 0.974 | locus YGL078C, strain dbp3, stronger effect = lower value 0.986 | locus YGL086W, strain mad1, stronger effect = lower value 0.964 | locus YGL167C, strain pmr1, stronger effect = lower value 0.976 | locus YGL173C, strain kem1, stronger effect = lower value 0.964 | locus YGL227W, strain vid30, stronger effect = lower value 0.984 | locus YGL240W, strain doc1, stronger effect = lower value 0.997 | locus YGL248W, strain PDE1, stronger effect = lower value 0.989 | locus YGL253W, strain hxk2, stronger effect = lower value 0.917 | locus YGR078C, strain PAC10, stronger effect = lower value 0.907 and 0.971 | locus YGR135W, strain pre9, stronger effect = lower value 0.896 | locus YHR013C, strain ard1, stronger effect = lower value 1 | locus YHR027C, strain rpn1, stronger effect = lower value 0.937 | locus YHR030C, strain SLT2, stronger effect = lower value 0.933 | locus YHR079C, strain IRE1 (second series), stronger effect = lower value 0.973 | locus YHR094C, strain hxt1, stronger effect = lower value 0.992 | locus YHR129C, strain ARP1, stronger effect = lower value 0.983 | locus YHR142W, strain chs7, stronger effect = lower value 0.897 | locus YHR200W, strain rpn10, stronger effect = lower value 0.968 | locus YIL066C, strain RNR3, stronger effect = lower value 0.915 | locus YIL073C, strain SPO22, stronger effect = lower value 1.18 | locus YIL125W, strain kgd1, stronger effect = lower value 0.995 | locus YIR030C, strain dcg1, stronger effect = lower value 0.985 | locus YJL092W, strain hpr5, stronger effect = lower value 0.969 | locus YJL095W, strain BCK1 (second series), stronger effect = lower value 0.94 | locus YJL115W, strain asf1, stronger effect = lower value 0.95 | locus YJL129C, strain trk1, stronger effect = lower value 0.96 | locus YJL134W, strain LCB3, stronger effect = lower value 0.997 | locus YJL154C, strain vps35, stronger effect = lower value 0.982 | locus YJL164C, strain tpk1, stronger effect = lower value 0.917 | locus YJL166W, strain qcr8, stronger effect = lower value 0.956 | locus YJL168C, strain set2, stronger effect = lower value 0.991 | locus YJL187C, strain SWE1 (second series), stronger effect = lower value 0.905 | locus YJR043C, strain POL32, stronger effect = lower value 0.971
